Screens as filed in PubChem.
FAS TE block – FAS thioesterase domain inhibitors, primary screen, biochemical, fluorescence intensity, uHTS; inhibition, % at 15 µM; 0.67% of 360,000 active; AID 602261, 2012; recombinant FAS-TE, OMFH fluorogenic substrate, fluorescence endpoint;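 active = compounds whose normalised, plate-corrected inhibition of enzyme fluorescence in the single-dose primary screen is 50% or more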
CRFBP-R2 block – antagonists of CRF-BP/CRF-R2 complex, primary screen, cell-based, HEK293, calcium dye fluorescence, uHTS. CRF-induced calcium fluorescence. inhibition, % at 11.8 µM. 0.59% of 350,000 active;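 active = inhibition of the ligand-induced calcium signal above about 50% at the single tested concentration, limit read from the data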
CRFR2-BP ag – agonists of CRF-BP/CRF-R2 complex, primary screen, cell-based, HEK293, calcium dye fluorescence, uHTS | activation, % at 13.2 µM | CRF-binding protein / CRF receptor 2 complex (human) | calcium dye fluorescence (FLIPR); percent of saturating CRF peptide response | AID 588473, 2011 | 0.46% of 350,000 active;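 active = activation of at least 50%, plus an integration ratio under a set limit after plate pattern correction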
PfGluPho inh – PfG6PD enzyme inhibitors, primary screen, biochemical, fluorescence intensity, uHTS; glucose-6-phosphate dehydrogenase-6-phosphogluconolactonase (Plasmodium falciparum 3D7); PfGluPho enzyme, NADPH resazurin-diaphorase fluorescence; inhibition, % at 20 µM; 0.78% of 350,000 active;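 active = inhibition reaching at least a set limit at 20 µM in the primary screen, cut at about 59% in these data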
aDG glyco act – activators of alpha-DG glycosylation, primary screen, uHTS, Pro5-aDG cells, AlphaScreen; alpha-DG glycosylation AlphaScreen (IIH6); 0% Pro5, 100% B10-LARGE cell signal; activation, % at 10 µM; 0.22% of 360,000 active; AID 624168, 2012;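 active = activation of at least 8% versus controls, or a plate z-score of at least 8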;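 also: Pro5 are CHO cells carrying HIG-tagged alpha-DG that lacks glycosylation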
H9c2 protect – cardioprotection against H2O2-induced cell death, primary screen, uHTS, H9c2 cells, ATPLite luminescence; H9c2 cardiomyocytes, H2O2 injury protection, 2 h; protection from H2O2 cell death, % at 20 µM; 0.63% of 360,000 active;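 active = compounds giving at least 50% protection of heart cells from peroxide-induced death in the single-dose screen, raw or plate-pattern-corrected value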
PfGluPho conf – PfG6PD inhibitors, hit retest, confirmation, biochemical, fluorescence intensity, single concentration. shares compounds with PfGluPho inh. recombinant PfGluPho, NADPH-diaphorase-resazurin fluorescence. inhibition, % at 20 µM. 34% of 2,400 active;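 active = inhibition of at least 50% at 20 µM in any single replicate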
Diaph ctr 10uM – diaphorase inhibitors and chemical oxidizers, confirmation, counter-screen for P. falciparum G6PD inhibitor project, biochemical, fluorescence intensity, 10 µM NADPH; shares compounds with PfGluPho inh; diaphorase-coupled resazurin reduction, NADPH 10 uM; inhibition, % at 20 µM; 39% of 820 active;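 active = average inhibition reaching 50% or more with the compound at 20 µM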;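 also: resorufin red fluorescence formed as diaphorase reduces resazurin using NADPH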
Diaphorase 30uM – diaphorase inhibitors and chemical oxidizers, confirmation, counter-screen for P. falciparum G6PD inhibitor project, biochemical, fluorescence intensity, 30 µM NADPH | 29% of 820 active | shares compounds with PfGluPho inh | AID 504863, 2011 | inhibition, % at 20 µM | Diaphorase/resazurin coupled assay, resorufin fluorescence;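 active = inhibition averaging 50% or more, tested at 20 µM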
A number is an active result; . = inactive; / = no result shown. In the library only some 3.2% were active in any assay of this set; here they are far more common.

SMILES	FAS TE block	CRFBP-R2 block	CRFR2-BP ag	PfGluPho inh	aDG glyco act	H9c2 protect	PfGluPho conf	Diaph ctr 10uM	Diaphorase 30uM
Cc1ccc(/C=C/C(=O)NCC2COc3ccccc3O2)o1 (stereo unspecified)	.	.	.	63.1	.	.	47.8	.	.
CN1CCc2cccc3c2[C@H]1Cc1ccc(O)c(O)c1-3	.	.	.	86.9	.	.	88.9	.	.
O=C1C(Cc2ccccc2)Nc2ncnc(N3CCCCC3)c2N1Cc1ccc(Cl)cc1 (stereo unspecified)	.	.	.	.	.	.	/	/	/
COc1cc2[nH]c3c(Cl)ncnc3c2cc1OC	.	.	.	.	.	.	/	/	/
Cn1c(=O)c2c([nH]c(=S)n2CCCc2ccccc2)n(C)c1=O	.	.	.	67.8	.	.	53.1	.	.
COc1ccc(Cn2c(/C=C/c3ccccc3)nc3ccccc32)cc1	.	.	.	74.5	.	.	.	/	/
Cc1ncsc1C(=O)Nc1nc2c(s1)CCCC2	.	.	.	.	.	.	/	/	/
COc1ccc(S(=O)(=O)NC(C(=O)OCC(=O)Nc2ccc(N3CCOCC3)cc2)C(C)C)cc1 (stereo unspecified)	.	.	.	.	.	.	/	/	/
CC(=O)C(Sc1nc(N(C)C)nc(N(C)C)n1)C(=O)Nc1ccccc1 (stereo unspecified)	.	.	.	.	.	.	/	/	/
Nc1cc(S(=O)(=O)N2CCOCC2)ccc1N1CCCCC1	.	.	.	69	.	.	.	/	/
CCNC(=O)NC(=O)COC(=O)c1ccccc1SCC(=O)NC(=O)NCC	.	.	.	59	.	.	.	/	/
CCn1c(=O)c([N+](=O)[O-])c(N2CCSCC2)c2ccccc21	.	.	.	.	.	.	/	/	/
Cc1ccc(C(=O)c2c(C)oc3c2C(=O)C(=O)c2ccccc2-3)cc1	.	.	.	107	.	.	92	92	98
C[n+]1c(-c2ccccc2)cc2c(=Cc3ccc([N+](=O)[O-])cc3)c3ccccc3n21	.	.	.	76.3	.	.	49.9	.	.
COc1ccc(Cl)cc1/C=N/NC(=O)c1c(-c2ccccc2)noc1C	.	.	.	127	.	.	99	96	83
Clc1cccc(Cc2c(-c3cccc(Cl)c3)nc3c4ccccc4ccn23)c1	.	/	/	/	.	/	/	/	/
O=C(NNC(=O)c1ccccc1OCc1ccccc1)c1ccccc1F	.	.	.	.	.	.	/	/	/
CN1CCN(C(=S)C(=O)Nc2ccc(Br)cc2)CC1	.	.	.	81	.	.	74	.	.
Cc1ccc(/C=C/C(=O)NCCc2cccc(Cl)c2)o1	.	.	.	62.5	.	.	49.1	.	.
C#CCOCCOCCOCCNc1nc(N2CCN(C(=O)[C@H](CCCCN)n3cc(CC(C)O)nn3)CC2)nc(N2CCN(C(=O)[C@H](Cc3ccc(O)cc3)n3cc(CCO)nn3)CC2)n1 (stereo partly specified)	.	.	.	.	.	.	/	/	/
Cc1ccc(NC(=S)NNc2ncc(C(F)(F)F)cc2Cl)cc1	.	.	.	.	.	.	/	/	/
CCOc1ccc(-n2cc(-c3ccc(OC)c(OC)c3)[nH]c2=S)cc1	.	.	.	65.6	.	.	.	/	/
O=C(O)C1CC(=O)N(Cc2ccccc2)C1 (stereo unspecified)	.	.	.	.	.	.	/	/	/
COc1ccc([N+](=O)[O-])cc1NC(=O)Cc1ccc(C)cc1	.	.	.	.	.	.	/	/	/
Cc1ccc(/C=C/C(=O)N2CC(=O)Nc3ccccc32)o1	.	.	.	72	.	.	.	/	/
C#CCOCCOCCOCCNc1nc(N2CCN(C(=O)CCCCCCCCCCNC(=O)[C@H](CCCCN)n3cc(CCO)nn3)CC2)nc(N2CCN(C(=O)CCCCCCCCCCNC(=O)[C@H](CCCCN)n3cc(CCO)nn3)CC2)n1	.	.	.	68.4	.	.	.	/	/
